Only some compounds are listed: those with a hit (about 2.2% of all), similar ones and a draw of the others.
beta cell repl – inducers of MIN6 beta-cell proliferation, primary screen, ATP luminescence, uHTS; MIN6 cells proliferation, ATPlite luminescence, 48 h; cells starved in 0.2% serum; 100% = growth in 10% serum; proliferation, % at 10 µM; 330,000 compounds, 0.29% hits;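 active = compounds whose signal lies at least 3.5 SD above the mean of all wells on their plate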
Cardio protect – cardioprotection against H2O2-induced cell death, primary screen, uHTS, H9c2 cells, ATPLite luminescence; AID 588492, 2011; H9c2 cardiomyocytes, H2O2 injury protection, 2 h; 360,000 compounds, 0.63% hits; protection from H2O2 cell death, % at 20 µM;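 active = compounds giving at least 50% protection of heart cells from peroxide-induced death in the single-dose screen, raw or plate-pattern-corrected value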
iPSC survival up – enhancers of single-cell hiPSC survival, primary screen, ATPlite luminescence | 360,000 compounds, 0.044% hits | 100% = ROCK inhibitor wells, 0% = DMSO | survival enhancement, % at 20 µM; in the data active = survival enhancement above about 18%;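 note: cells exposed to compounds for 16 hours before the ATP read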
ABCB6 inh MLPCN – ABCB6 transporter inhibitors, primary screen, K562-ABCB6 cells, flow cytometry, MLPCN library; fluorescence ratio to DMSO, % at 10 µM; K562-ABCB6 porphyrin accumulation, 1 h; hits give low values; 360,000 compounds, 0.19% hits; ATP-binding cassette sub-family B member 6 (Homo sapiens), Q9NP58;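 active = fluorescence ratio to DMSO below 75%, the collection mean minus 3 SD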;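 note: signal is porphyrin accumulated inside mitochondria; lower ratio means ABCB6 inhibition with less porphyrin fluorescence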
Myeloid diff 2 – induction of myeloid progenitor differentiation, primary screen, cell-based, flow cytometry, MLPCN library | ER-HoxA9 myeloid progenitors, lysozyme-GFP differentiation | calls only at 10 µM | 360,000 compounds, 1% hits | AID 624256, 2012;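 active = normalized GFP-positive differentiation at or above the plate's own cutoff, the solvent-only control mean plus 3 SD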;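 note: cells exposed to compound for four days before flow analysis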
Myeloid diff CP1 – inducers of myeloid progenitor differentiation, confirmation, cell-based, GFP/Mac1 flow cytometry, cherry pick 01 | calls only | ER-HoxA9 myeloid progenitors, GFP/Mac1 double-positive flow | shares compounds with Myeloid diff 2 | 2,300 compounds, 2% hits;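 active = share of green or green-and-red cells above 9 and 9% in run 1 or 4 and 3% in run 2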
GFP autofluor – counter-screen for myeloid differentiation promoters: compound fluorescence. shares compounds with Myeloid diff 2. ER-HoxA9 myeloid progenitors, no estrogen, GFP autofluorescence flow cytometry; vehicle wells 0%, positive control 100%. fluorescence response, % (test concentration not listed). 2,300 compounds, 7.4% hits. AID 651707;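 active = over 5% cells positive for green fluorescent reporter, or over 2% positive for both it and APC stain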
Of the large screens only hits and unclear results are named; the others gave an inactive call (follow-up assays come after a bar, where shown).

Cc1ccc(-n2cc(-c3ccccc3)c3c(N4CCN(C)CC4)ncnc32)cc1	none
CCOC(=O)c1ccc(NCn2c(=O)oc3ccccc32)cc1	none | Myeloid diff CP1 inactive | GFP autofluor 44
O=C(COc1cccc2cccnc12)NCC(F)(F)F	none
CCCCN(C)c1c(C)nc2ccc(C(=O)NC3CCN(C)CC3)cn12	none (no result: beta cell repl)
Oc1cc(-c2ccncc2)cc2cccnc12	Myeloid diff 2 active | Myeloid diff CP1 inactive | GFP autofluor inactive
N#CC1C(=O)NC(=O)CC12CCCCC2 (configuration not stated)	none (no result: beta cell repl) | Myeloid diff CP1 inactive | GFP autofluor inactive
O=[N+]([O-])c1ccc(C[n+]2cccc3c4ccccc4ccc32)cc1	none | Myeloid diff CP1 active | GFP autofluor inactive
O=C1Cc2cc(S(=O)(=O)N3CCN(c4ccc(C(=O)O)cc4)CC3)ccc2N1	none (no result: beta cell repl)
Cc1cc(C)n(-c2nc3ccccc3nc2N2CCN(C(=O)c3ccc(F)cc3)CC2)n1	none | Myeloid diff CP1 inactive | GFP autofluor inactive
CCC(CC)C(=O)N1CCN(Cc2ccc3c(c2)OCO3)CC1	none | Myeloid diff CP1 inactive | GFP autofluor inactive
CCCC(=O)Nc1cc(-c2nc3ncccc3o2)ccc1C	none (no result: Myeloid diff 2) | Myeloid diff CP1 inactive | GFP autofluor inactive
O=C(Nc1cccc(C(F)(F)F)c1)c1cc(S(=O)(=O)N2CCCCC2)ccc1N1CCOCC1	none | Myeloid diff CP1 inactive | GFP autofluor inactive
Cc1ccc(Nc2nc(=O)c3cccnc3s2)c(Br)c1	Myeloid diff 2 active | Myeloid diff CP1 active | GFP autofluor inactive
N[C@@H](CO)c1cn([C@@H](Cc2cc3ccccc3[nH]2)C(=O)N2CCNCC2)nn1	none
CCN(CC(=O)Nc1ccccc1C(F)(F)F)C(=O)CSCC(=O)Nc1cc(C)on1	none
COc1ccc(OC)c(N(CC(=O)NCc2ccncc2)S(C)(=O)=O)c1	none
CC(C)CCNC(=O)C(Cc1ccccc1)NS(=O)(=O)c1ccc2c(c1)c(=O)n(C)c(=O)n2C (configuration not stated)	Myeloid diff 2 active | Myeloid diff CP1 inactive | GFP autofluor inactive
O=C1N[C@@H](Cc2ccccc2)COC(=O)[C@@H](Cc2ccc(F)cc2)CC/C=C/C[C@@H]1CC(=O)N(CCO)Cc1ccccc1	Myeloid diff 2 active | Myeloid diff CP1 inactive | GFP autofluor inactive
Nc1ccc(N2CCOCC2)c2nonc12	none
Nc1ccc2c3c(cccc13)C(=O)N(c1ccccc1)C2=O	Myeloid diff 2 active (no result: beta cell repl) | Myeloid diff CP1 inactive | GFP autofluor inactive
CN1/C(=C/C=C/c2n(C)c3cc([N+](=O)[O-])c([N+](=O)[O-])cc3[n+]2C)C(C)(C)c2ccccc21	Myeloid diff 2 active (no result: beta cell repl) | Myeloid diff CP1 inactive | GFP autofluor 7.2
O=C(Nc1ccccc1F)c1ccc(Cn2cc(Cl)cn2)cc1	none
C=CCNC(=O)c1ccccc1NC(=O)COc1ccc(OC)cc1	none
O=c1cc(N2CCCCCC2)[nH]c(=O)n1-c1ccccc1Cl	none
O=C1/C(=C/c2cccnc2)SC(=S)N1Cc1ccco1	none (no result: beta cell repl)
Cc1ccc(NS(=O)(=O)c2cccc(C(=O)NNC(=O)c3ccco3)c2)c(C)c1	Myeloid diff 2 active | Myeloid diff CP1 inactive | GFP autofluor inactive
CCc1ccc(/C=C/c2c([N+](=O)[O-])c(=O)n(C)c(=O)n2C)cc1	none | Myeloid diff CP1 inactive | GFP autofluor inactive
CCCCNc1c2c3c(cccc3n(C)c1=O)C(=O)c1ccccc1-2	none
CC1Cc2nc(SCC(=O)Nc3nccs3)n(C)c(=O)c2S1 (configuration not stated)	none
COc1ccc(OC)c(NC(=O)c2cc3c(Cl)nc4ccccc4c3s2)c1	none

Source: PubChem
